HIF-2a block = HIF-2a reporter inhibitors, primary screen, luminescence, 786-0 RCC cells. 786-0 RCC cells HIF-2a reporter, luciferase luminescence, overnight. inhibition, % at 18.8 µM. actives 0.72% (n = 360,000);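 active = inhibition of the luminescence signal of 40% or more relative to plate controls, in a single-dose primary screen at 18.75 µM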
KKLEB cytotox = cytotoxicity in KKLEB CF airway cells, primary screen, cytotoxicity control for CF NF-kB inhibitor project, cell-based, uHTS, fluorescence assay plates; KKLEB CF airway cells viability, ATPlite luminescence, overnight; stronger effect = lower value; cells stimulated with P. aeruginosa culture filtrate; activity change (cytotoxicity), % at 5 µM; actives 0.36% (n = 360,000);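 active = corrected activity change at or below -50% at 5 µM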
TRPM1 prom inh = inhibitors of MITF-dependent TRPM1 promoter reporter, primary screen, cell-based, SK-MEL-5, single point, luciferase | SK-MEL-5 TRPM1 promoter luciferase, 24 h | inhibition, % at 12.5 µM | AID 488899, 2010 | actives 0.83% (n = 330,000);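 active = mean inhibition across replicates of 60% or more, whatever share of single replicates reaches that level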
Peg3 prom inh = Peg3 promoter-driven luciferase inhibitors, primary screen, cell-based, HeLa, luciferase luminescence | actives 1.7% (n = 360,000) | HeLa PEG-Prom luciferase reporter, overnight | inhibition, % at 20 µM;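 active = inhibition of at least 50% at 20 µM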
CF NFkB inh = inhibitors of PAF-induced NF-kB signaling, primary screen, cell-based, GFP fluorescence, uHTS | KKLEB NF-kB-GFP reporter, GFP fluorescence overnight | inhibition, % at 5 µM | actives 0.86% (n = 360,000) | AID 588850, 2011;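 active = at least 50% inhibition at 5 µM, scaled per plate between neutral and stimulator controls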;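 also: PAF is a Pseudomonas aeruginosa culture filtrate used as stimulus; plate controls were PAF-stimulated DMSO wells for no effect and unstimulated DMSO wells for full effect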
Shn3 inh set2 = reduction of Shn3 3'UTR firefly luciferase signal, primary screen, Schnurri-3 inhibitor project, cell-based, Clone20 osteoblasts, set 2; actives 0.52% (n = 360,000); inhibition, % at 12.5 µM; Clone20 osteoblast Shn3 3'UTR firefly luciferase, 24 h;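 active = mean inhibition of at least 75% with every replicate also reaching 75%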;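 also: 0% = median of neutral control wells and 100% = pilot-screen positive control compound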
Numbers without * were called inactive; · = no result given. In the library only some 2.7% were active in any assay of this set; here they are far more common.

SMILES	HIF-2a block	KKLEB cytotox	TRPM1 prom inh	Peg3 prom inh	CF NFkB inh	Shn3 inh set2
Cc1ccc2c(c1)N(S(=O)(=O)c1ccc(CN3C(=O)c4cccnc4C3=O)s1)CCO2	12.5	5.8	1.9	-2.8	-8.1	-21.1
Cc1nnc(C)n1/N=C/c1cc2ccccc2nc1Cl	15.1	1.0	8.6	78.3*	-16.1	7.1
COc1cc(C2C(C#N)=C(N)Oc3cc4c(cc32)OCO4)cc(OC)c1OC (configuration not stated)	22.4	-10.3	77.1*	-22.5	48.3	-7.3
Cc1ccc(-c2csc(N3CCN(CCCn4c(-c5ccncc5)nc5ccccc54)CC3)n2)cc1	-16.0	-9.4	67.2*	35.9	16.3	5.6
CC(C)CCCCCCCCCCCCC(=O)NCC(=O)NC1C(C)OC(Nc2ncnc3nc[nH]c23)C(O)C1O (configuration not stated)	79.0*	-17.2	69.3*	99.7*	83.0*	92.0*
Cc1ccc(C(=O)Nc2ccc(CC(=O)O)cc2)o1	18.2	-0.6	12.0	10.0	-6.4	-2.7
NC(=O)c1sc2nc(-c3ccccc3)c3c(c2c1N)CCCC3	12.6	6.0	2.3	18.2	-25.7	-10.9
O=C(Nc1ccn(Cc2ccccc2F)n1)c1ccc(COc2ccc(Br)cc2)cc1	-7.4	-63.8*	3.7	-4.7	47.6	73.4
COc1ccccc1NC(=O)C1CCN(S(=O)(=O)c2ccc3c(c2)NC(=O)C(C)S3)CC1 (configuration not stated)	-24.9	-7.5	-0.5	-10.6	-2.4	-12.9
CC(C)C1C(=O)N(Cc2cn(CCC3OCCCO3)nn2)CCS(=O)(=O)N1Cc1ccc(-c2ccc(Cl)c(Cl)c2)cc1 (configuration not stated)	-27.5	-6.6	·	88.2*	13.6	17.3
Cc1c(NC(=O)c2nn(C(C)C)c(=O)c3ccccc23)c(=O)n(-c2ccccc2)n1C	5.3	1.4	·	0.8	8.5	9.0
C=C1C(=O)OC2C1C(OC(=O)C(C)=CC)CC(=C)C1C(O)C3OC3(C)C21O (configuration not stated)	21.6	-15.5	10.9	25.6	21.8	-21.1
O=C(CSCc1ccc(Cl)cc1)Nc1ccc(-c2nnc(-c3ccccc3)o2)cc1	-2.5	-41.9	13.8	51.1*	39.6	44.3
Cc1ccc(/C=C/c2nc3ccccc3c(=O)[nH]2)cc1	-217.0	-68.7*	21.9	2.9	-3.0	10.3
CO[C@H]1CN(C)C(=O)c2cc(NC(=O)C3CCOCC3)ccc2OC[C@H](C)N(Cc2nccs2)C[C@H]1C	3.9	·	·	·	·	·
Cc1sc(NC(=O)Cn2[nH]c(=O)c3ccccc3c2=O)nc1-c1ccccc1	-33.1	-2.2	12.0	63.1*	15.7	40.7
O=[N+]([O-])c1cc(-c2csc(NCCc3nc4cc(Cl)c(Cl)cc4n3CCCO)n2)ccc1Cl	3.0	-22.1	-21.0	91.8*	-16.2	-27.8
Cc1cccc2c1cnn2C(=O)CCC(=O)NCc1ccc(F)cc1	13.5	2.3	-6.8	-1.6	4.4	-16.8
CCC1=NN(C(=O)c2cccc(Br)c2)C(O)(c2ccc(Br)cc2)C1 (configuration not stated)	4.3	-53.9*	-0.7	25.1	62.5*	47.1
CCCCCc1cc(=O)oc2c(C(CCN3CCCC3)c3cc(OC)c(OC)c(OC)c3)c(OC)cc(OC)c12 (configuration not stated)	2.9	-17.1	95.4*	101.5*	15.7	0.0
N#Cc1cccc2c1-c1ccccc1/C2=N/NC(N)=O	29.9	10.2	3.2	51.6*	-100.9	20.6
COc1ccc(CCN(C)C(=O)c2c(C)noc2C)cc1OC	-4.2	10.5	1.6	17.4	10.8	12.3
O=C(CSc1nnc2ccc(-c3ccccn3)nn12)N1CCCC1	11.9	4.4	-1.0	2.3	-5.0	-6.4
COc1cc(/C=C2/C(=O)c3cccc([N+](=O)[O-])c3C2=O)c(Br)cc1O	95.8*	-25.8	49.0	109.6*	40.7	10.2
Cc1csc(CNc2ncnc3ccc(-c4ccc5c(c4)OCO5)cc23)c1	15.1	1.6	19.2	12.5	20.1	-7.0

Screening results: PubChem BioAssay, several laboratories
